The target of assay [1] is human Acetylcholinesterase (AChE), ACHE (gene 43) (UniProt P22303). Nature of the assay: NVS_ENZ_hAChE: NovaScreen (NVS) Enzymatic Assay for human Acetylcholinesterase (AChE) (AID 2283129). As for the experimental part:
NVS_ENZ_hAChE is a biochemical, single-readout assay that uses extracted gene-proteins in a cell-free assay. Measurements were taken 0.33 hour after chemical dosing in a 96-well plate.NVS_ENZ_hAChE is one of one assay component(s) measured or calculated from the NVS_ENZ_hAChE assay. It is designed to make measurements of enzyme activity, a form of enzyme reporter, as detected with absorbance signals by Colorimetric technology.Data from the assay component NVS_ENZ_hAChE was analyzed into 1 assay endpoint. This assay endpoint, NVS_ENZ_hAChE, was analyzed in the positive analysis fitting direction relative to DMSO as the negative control and baseline of activity. Using a type of enzyme reporter, loss-of-signal activity can be used to understand changes in the enzymatic activity as they relate to the gene ACHE. Furthermore, this assay endpoint can be referred to as a primary readout, because this assay has produced multiple assay endpoints where this one serves a enzymatic activity function. To generalize the intended target to other relatable targets, this assay endpoint is annotated to the esterase intended target family, where the subfamily is acetylcholinesterase.
Binding assays used specific radioligands (tritiated, iodinated) with non-radioactive competitive displacement ligands in agonist or antagonist protocols (as indicated) and various reference compounds and inhibitors to titrate specific binding to receptors and transporters. Most enzyme assays (CYPs, kinases, phosphatases, proteases, HDACs) used recombinant protein and specific substrates (fluorescence mostly, some colorimetric and radioactive) and inhibitors, followed by a biochemical separation of substrate and product. All assays for the biochemical HTS were initially run in duplicate at a single concentration (10 uM for CYP450 assays and 25 uM for all others). […] Each assay was run with positive and negative controls, and concurrent controls on every plate. The follow-up (secondary) screen tested active chemical-pairs in concentration series, as well as a few additional assays not tested in the primary screen, some selected negative inactives, and several cases re-run in the concentration series for confirmatory purposes.

Assay [2] deals with human CYP4F12, CYP4F12 (gene 66002) (UniProt Q9HCS2). Nature of the assay: NVS_ADME_hCYP4F12: NovaScreen (NVS) CYP450-related Enzyme Activity (ADME) Assay for human CYP4F12 (AID 2283111). The gist of the method:
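Cell-free fluorescence assay of recombinant human CYP4F12 activity on a specific substrate, read 0.5 h after dosing. Primary screen in duplicate at 10 uM, then concentration series for actives; loss of signal fitted against acetonitrile negative control.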

Assay [3] has as its target human AMP-activated Protein Kinase, alpha 1 (AMPKa1), PRKAA1 (gene 5562) (UniProt Q13131). In words: NVS_ENZ_hAMPKa1: NovaScreen (NVS) Enzymatic Assay for human AMP-activated Protein Kinase, alpha 1 (AMPKa1) (AID 2283130). The gist of the method: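 Recombinant human AMPKα1 activity was measured cell-free by fluorescent substrate conversion with electrophoretic mobility-shift separation, 1 h after dosing. Duplicate single-point screening was at 25 uM; actives (≥30% inhibition) were retested in concentration-response up to 50 uM.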

Assay [4] has as its target human Acid Phosphatase 1 (ACP1), ACP1 (gene 52) (UniProt P24666). In words: NVS_ENZ_hACP1: NovaScreen (NVS) Enzymatic Assay for human Acid Phosphatase 1 (ACP1) (AID 2283136). In outline: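 Recombinant enzyme expressed in Sf9 cells, tested cell-free; activity read by fluorescence with electrophoretic mobility shift separation of substrate and product, 1.5 h after dosing. Primary screen in duplicate at 25 uM, actives then run in concentration series; loss of signal versus DMSO.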

Assay [5] deals with human CYP2D6, CYP2D6 (gene 1565) (UniProt P10635). In words: NVS_ADME_hCYP2D6: NovaScreen (NVS) CYP450-related Enzyme Activity (ADME) Assay for human CYP2D6 (AID 2283107). In outline: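 Cell-free assay using recombinant human CYP2D6 expressed in insect cells, with a fluorogenic substrate read after 1 h. Primary screen in duplicate at 10 uM; actives followed up in concentration series. Loss of signal fitted relative to acetonitrile.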

The target in assay [6] is Cytochrome P450 3A4 (Homo sapiens) (UniProt P08684). In words: NVS_ADME_hCYP3A4: NovaScreen (NVS) CYP450-related Enzyme Activity (ADME) Assay for human CYP3A4 (AID 2283110). The gist of the method: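 Cell-free assay using insect-cell-expressed human CYP3A4 with a fluorogenic substrate; fluorescence intensity was read 0.33 hour after dosing. Loss of signal relative to acetonitrile vehicle indicated inhibition. Primary single-concentration screen at 10 uM, in duplicate, then concentration series.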

Assay [7] concerns the target Cytochrome P450 2C19 (Homo sapiens) (UniProt P33261). Nature of the assay: NVS_ADME_hCYP2C19: NovaScreen (NVS) CYP450-related Enzyme Activity (ADME) Assay for human CYP2C19 (AID 2283113).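 On AC50: potency for inhibition seen as loss of fluorescent signal.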 In outline: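 Cell-free recombinant human CYP2C19 from insect cells, fluorescent substrate; activity read by fluorescence intensity 1 h after dosing. Primary screen in duplicate at 10 uM; actives retested in concentration series. Signal loss versus acetonitrile negative control.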

Assay [8] deals with Caspase-1 (Homo sapiens) (UniProt P29466). In words: NVS_ENZ_hCASP1: NovaScreen (NVS) Enzymatic Assay for human Caspase 1 (CASP1) (AID 2283132). As for the experimental part:
NVS_ENZ_hCASP1 is a biochemical, single-readout assay that uses extracted gene-proteins from E. coli in a cell-free assay. Measurements were taken 1 hour after chemical dosing in a 96-well plate.NVS_ENZ_hCASP1 is one of one assay component(s) measured or calculated from the NVS_ENZ_hCASP1 assay. It is designed to make measurements of enzyme activity, a form of enzyme reporter, as detected with fluorescence intensity signals by Fluorescence technology.Data from the assay component NVS_ENZ_hCASP1 was analyzed into 1 assay endpoint. This assay endpoint, NVS_ENZ_hCASP1, was analyzed in the positive analysis fitting direction relative to DMSO as the negative control and baseline of activity. […] Furthermore, this assay endpoint can be referred to as a primary readout, because this assay has produced multiple assay endpoints where this one serves a enzymatic activity function. […]
Binding assays used specific radioligands (tritiated, iodinated) with non-radioactive competitive displacement ligands in agonist or antagonist protocols (as indicated) and various reference compounds and inhibitors to titrate specific binding to receptors and transporters. Most enzyme assays (CYPs, kinases, phosphatases, proteases, HDACs) used recombinant protein and specific substrates (fluorescence mostly, some colorimetric and radioactive) and inhibitors, followed by a biochemical separation of substrate and product. […]

The target in assay [9] is human Caspase 5 (CASP5), CASP5 (gene 838) (UniProt P51878). In words: NVS_ENZ_hCASP5: NovaScreen (NVS) Enzymatic Assay for human Caspase 5 (CASP5) (AID 2283137). In outline:
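Cell-free protease assay with bacterially expressed CASP5 and a fluorescent substrate, measured at 2 h. Values fitted relative to DMSO as baseline, from concentration-response series topping at 50 uM.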

Assay [10] addresses human Caspase 2 (CASP2), CASP2 (gene 835) (UniProt P42575). In words: NVS_ENZ_hCASP2: NovaScreen (NVS) Enzymatic Assay for human Caspase 2 (CASP2) (AID 2283135). In outline: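 E. coli-expressed enzyme in a cell-free protease assay, fluorescence read 1 h after dosing. Compounds at 25 uM in duplicate, with concentration-response up to 50 uM for hits; loss of signal against DMSO baseline.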

Inconclusive results are not listed. The source made the active and inactive calls. How the source made its calls: active means hit-call score of the fitted dose curve at least 0.9, where 1 is the maximum; inconclusive means response in the unintended direction; inactive means score below 0.9.

Chain of human Caspase 5 (CASP5), CASP5 (gene 838) (P51878 whole entry, looked up): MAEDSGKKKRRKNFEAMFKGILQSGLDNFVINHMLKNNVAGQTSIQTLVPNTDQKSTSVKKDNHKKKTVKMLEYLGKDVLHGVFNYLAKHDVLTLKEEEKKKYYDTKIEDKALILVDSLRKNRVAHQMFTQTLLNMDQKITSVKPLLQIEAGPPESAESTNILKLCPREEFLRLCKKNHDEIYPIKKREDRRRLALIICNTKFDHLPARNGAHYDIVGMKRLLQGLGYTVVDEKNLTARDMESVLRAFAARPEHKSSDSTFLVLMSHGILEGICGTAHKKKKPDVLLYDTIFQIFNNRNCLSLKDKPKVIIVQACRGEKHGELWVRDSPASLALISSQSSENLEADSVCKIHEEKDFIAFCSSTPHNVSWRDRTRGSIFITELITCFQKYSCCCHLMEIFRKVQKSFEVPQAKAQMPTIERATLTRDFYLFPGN
Chain of Cytochrome P450 3A4 (Homo sapiens) (P08684 whole entry, looked up): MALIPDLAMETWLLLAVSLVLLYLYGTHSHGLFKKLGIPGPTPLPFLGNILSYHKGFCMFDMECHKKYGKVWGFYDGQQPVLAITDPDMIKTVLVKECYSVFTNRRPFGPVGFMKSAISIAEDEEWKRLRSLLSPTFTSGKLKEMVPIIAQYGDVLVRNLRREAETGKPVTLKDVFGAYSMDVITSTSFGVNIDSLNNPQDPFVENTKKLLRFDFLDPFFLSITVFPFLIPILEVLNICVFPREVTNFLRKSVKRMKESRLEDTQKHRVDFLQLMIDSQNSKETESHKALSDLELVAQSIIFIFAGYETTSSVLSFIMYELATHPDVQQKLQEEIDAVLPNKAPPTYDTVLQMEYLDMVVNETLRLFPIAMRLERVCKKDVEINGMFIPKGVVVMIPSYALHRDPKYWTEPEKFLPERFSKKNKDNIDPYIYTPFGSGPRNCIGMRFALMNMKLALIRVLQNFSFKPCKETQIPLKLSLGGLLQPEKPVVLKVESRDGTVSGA
Chain of human AMP-activated Protein Kinase, alpha 1 (AMPKa1), PRKAA1 (gene 5562) (Q13131 whole entry, looked up): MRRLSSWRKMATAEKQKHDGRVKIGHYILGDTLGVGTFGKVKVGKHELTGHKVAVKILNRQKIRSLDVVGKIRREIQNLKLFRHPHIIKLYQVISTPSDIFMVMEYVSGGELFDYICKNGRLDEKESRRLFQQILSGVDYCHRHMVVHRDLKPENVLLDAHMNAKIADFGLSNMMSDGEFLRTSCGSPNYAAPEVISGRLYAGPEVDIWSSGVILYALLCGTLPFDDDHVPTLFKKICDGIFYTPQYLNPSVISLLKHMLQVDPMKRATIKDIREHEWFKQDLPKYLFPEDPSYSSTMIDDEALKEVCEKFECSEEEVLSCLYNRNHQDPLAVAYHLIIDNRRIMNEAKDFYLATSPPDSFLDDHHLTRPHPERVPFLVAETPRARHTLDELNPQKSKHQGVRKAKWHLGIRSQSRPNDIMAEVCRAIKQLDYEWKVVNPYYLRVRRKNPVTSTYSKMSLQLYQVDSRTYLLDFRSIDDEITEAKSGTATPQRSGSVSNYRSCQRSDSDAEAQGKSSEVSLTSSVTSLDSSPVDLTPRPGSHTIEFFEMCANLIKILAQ
Chain of human CYP4F12, CYP4F12 (gene 66002) (Q9HCS2 whole entry, looked up): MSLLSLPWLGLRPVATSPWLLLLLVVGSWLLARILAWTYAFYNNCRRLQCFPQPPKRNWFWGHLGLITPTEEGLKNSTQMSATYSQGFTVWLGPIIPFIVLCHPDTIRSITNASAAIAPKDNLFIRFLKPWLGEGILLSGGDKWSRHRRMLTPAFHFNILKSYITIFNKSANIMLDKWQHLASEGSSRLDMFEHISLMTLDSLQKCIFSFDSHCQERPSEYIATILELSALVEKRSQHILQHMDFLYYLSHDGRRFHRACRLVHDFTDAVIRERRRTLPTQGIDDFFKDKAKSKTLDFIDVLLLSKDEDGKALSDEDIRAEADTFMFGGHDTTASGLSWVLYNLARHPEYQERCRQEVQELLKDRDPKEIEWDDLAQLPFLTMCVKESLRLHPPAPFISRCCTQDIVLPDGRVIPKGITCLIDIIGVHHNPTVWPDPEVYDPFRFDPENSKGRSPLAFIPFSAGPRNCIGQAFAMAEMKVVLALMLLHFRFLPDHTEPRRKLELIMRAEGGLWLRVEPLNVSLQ
Chain of human Caspase 2 (CASP2), CASP2 (gene 835) (P42575 whole entry, looked up): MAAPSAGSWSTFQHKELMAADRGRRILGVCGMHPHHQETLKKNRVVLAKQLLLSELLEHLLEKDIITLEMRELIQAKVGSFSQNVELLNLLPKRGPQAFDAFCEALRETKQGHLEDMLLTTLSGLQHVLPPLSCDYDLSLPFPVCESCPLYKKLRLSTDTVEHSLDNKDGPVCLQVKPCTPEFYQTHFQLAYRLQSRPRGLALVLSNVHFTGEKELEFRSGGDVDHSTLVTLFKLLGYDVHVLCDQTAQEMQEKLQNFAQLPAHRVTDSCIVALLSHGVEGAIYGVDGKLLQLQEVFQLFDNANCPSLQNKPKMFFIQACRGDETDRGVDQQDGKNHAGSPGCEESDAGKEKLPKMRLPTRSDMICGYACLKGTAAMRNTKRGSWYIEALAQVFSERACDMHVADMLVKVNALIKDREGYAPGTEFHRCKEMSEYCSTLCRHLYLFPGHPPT
Chain of human CYP2D6, CYP2D6 (gene 1565) (P10635 whole entry, looked up): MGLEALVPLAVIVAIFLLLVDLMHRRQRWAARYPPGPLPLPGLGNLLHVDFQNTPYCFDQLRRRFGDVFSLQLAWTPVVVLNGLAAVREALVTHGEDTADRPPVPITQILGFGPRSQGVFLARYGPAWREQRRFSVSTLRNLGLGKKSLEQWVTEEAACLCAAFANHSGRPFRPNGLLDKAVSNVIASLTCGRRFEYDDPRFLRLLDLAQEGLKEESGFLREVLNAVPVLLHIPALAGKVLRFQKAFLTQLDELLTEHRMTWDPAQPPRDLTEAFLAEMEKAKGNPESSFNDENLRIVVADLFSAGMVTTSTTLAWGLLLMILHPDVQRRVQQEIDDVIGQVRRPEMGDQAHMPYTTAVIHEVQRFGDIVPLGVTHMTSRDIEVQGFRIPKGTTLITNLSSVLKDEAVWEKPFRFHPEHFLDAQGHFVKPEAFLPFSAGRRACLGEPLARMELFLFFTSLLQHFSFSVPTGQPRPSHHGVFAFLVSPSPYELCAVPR
Chain of human Acetylcholinesterase (AChE), ACHE (gene 43) (P22303 whole entry, looked up): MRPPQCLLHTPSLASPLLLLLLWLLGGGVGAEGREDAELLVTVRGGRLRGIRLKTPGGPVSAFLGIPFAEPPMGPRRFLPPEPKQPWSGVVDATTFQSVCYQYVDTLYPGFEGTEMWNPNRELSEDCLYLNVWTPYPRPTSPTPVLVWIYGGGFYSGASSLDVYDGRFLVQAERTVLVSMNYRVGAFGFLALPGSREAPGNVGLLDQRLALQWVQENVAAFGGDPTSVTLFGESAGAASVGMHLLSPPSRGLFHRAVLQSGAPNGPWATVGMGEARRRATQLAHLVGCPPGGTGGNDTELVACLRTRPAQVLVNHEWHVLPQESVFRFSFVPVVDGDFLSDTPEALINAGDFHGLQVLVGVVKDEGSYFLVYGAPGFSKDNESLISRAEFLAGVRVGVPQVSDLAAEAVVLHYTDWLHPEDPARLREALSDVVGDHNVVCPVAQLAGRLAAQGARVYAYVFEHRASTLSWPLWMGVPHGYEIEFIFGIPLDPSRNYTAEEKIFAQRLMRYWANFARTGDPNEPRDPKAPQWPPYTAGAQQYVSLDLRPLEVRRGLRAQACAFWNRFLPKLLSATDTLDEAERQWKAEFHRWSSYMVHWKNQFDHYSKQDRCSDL
Chain of Caspase-1 (Homo sapiens) (P29466 whole entry, looked up): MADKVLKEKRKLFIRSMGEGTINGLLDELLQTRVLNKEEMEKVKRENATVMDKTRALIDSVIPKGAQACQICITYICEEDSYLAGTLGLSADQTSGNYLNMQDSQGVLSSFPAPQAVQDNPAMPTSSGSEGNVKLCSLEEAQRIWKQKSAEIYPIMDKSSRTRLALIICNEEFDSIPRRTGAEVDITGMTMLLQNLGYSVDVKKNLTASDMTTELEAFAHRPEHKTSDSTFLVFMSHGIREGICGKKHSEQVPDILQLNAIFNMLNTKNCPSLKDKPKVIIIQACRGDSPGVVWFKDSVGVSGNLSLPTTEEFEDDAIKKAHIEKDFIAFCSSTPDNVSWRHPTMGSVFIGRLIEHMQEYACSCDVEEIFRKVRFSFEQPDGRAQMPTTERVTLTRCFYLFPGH
Chain of human Acid Phosphatase 1 (ACP1), ACP1 (gene 52) (P24666 whole entry, looked up): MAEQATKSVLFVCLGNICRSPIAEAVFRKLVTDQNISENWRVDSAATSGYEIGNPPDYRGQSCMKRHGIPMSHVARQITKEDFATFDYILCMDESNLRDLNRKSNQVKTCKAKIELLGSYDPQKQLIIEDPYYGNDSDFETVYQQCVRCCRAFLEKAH

Regarding `CCC[CH2][Sn]([Cl])([CH2]CCC)[CH2]CCC`, in assay [1], the result was inactive. By AC50 is commonly meant the concentration giving half of the maximal activity seen. On to `CCN(CC)N=O`, for which the AC50 in [2] is 6.21 µM (active). Further, the molecule was classed as inactive in [3] and in assay [4]. In the case of `O=[N+]([O-])C(Br)(CO)CO`, the molecule was classed as inactive in [5] and in assay [6]. For the same molecule, the values for the AC50 in [7] and in assay [1] were 1.93 µM (active) and 29.5 µM (active), respectively. As for `Cc1ccc([N+](=O)[O-])cc1`, the result in assay [2] was inactive. Turning to `CN(C)[C@@H]1C(=O)C(C(N)=O)=C(O)[C@@]2(O)C(=O)C3=C(O)c4c(O)cccc4[C@@](C)(O)[C@H]3C[C@@H]12`, the outcome in assay [8] was inactive. The AC50 in assay [9] is 10.9 µM (active). `Nc1ccc(Oc2ccc(N)cc2)cc1`: the molecule was classed as inactive in assay [5] and in assay [7]. Besides, the AC50 in assay [6] was 7.04 µM (active). For `CNC(=O)Oc1cccc2c1OC(C)(C)C2`, the AC50 in [1] is 0.497 µM (active). Turning to `CCCCOC(=O)c1ccccc1C(=O)OCc1ccccc1`, in [7], the concentration at half-maximal activity (AC50) is 2.72 µM (active). Take `Oc1ccc2ccc3cccc4ccc1c2c34`: the half-maximal activity concentration (AC50) in assay [6] was 6.74 µM (active); in assay [1] it was 7.92 µM (active); in [3] it was 6.02 µM (active); in [9] it was 5.32 µM (active). Regarding `c1ccc(C2CO2)cc1` (stereo unspecified), the molecule was called inactive in assay [9].

For the molecule `Nc1ccc([N+](=O)[O-])cc1`, the AC50 in [7] is 6.15 µM (active). On to `Cc1ccc(N=C=O)cc1N=C=O`, for which the results for the AC50 in assay [1] and in assay [8] were 8.65 µM (active) and 25 µM (active), respectively. Also, the molecule was called inactive in assay [10] and in assay [9]. On to `Oc1ccccc1Cl`, for which, in [3], the call was inactive. Take `CCCCCCCCOC(=O)c1ccc(C(=O)OCCCCCCCC)c(C(=O)OCCCCCCCC)c1`: the call in assay [1] and in [10] was inactive.

`CCCCC(CC)COC(=O)c1ccc(C(=O)OCC(CC)CCCC)c(C(=O)OCC(CC)CCCC)c1` (stereo unspecified): the call in assay [1] and in assay [3] was inactive. With `Nc1ccc(Cl)cc1N`, the molecule was called inactive in assay [7] and in assay [9].

Take `CCOC(=O)[C@]1(c2ccccc2)Oc2ccccc2[C@@H]1N`: the half-maximal activity concentration (AC50) in assay [5] was 1.3 µM (active); in assay [6], 6.56 µM (active); in assay [7], 2.09 µM (active); in [1] it was 24.3 µM (active). `Cc1cc(N=Nc2ccccc2C)ccc1N`: the AC50 in assay [7] was 2.69 µM (active). Turning to `O=C(Oc1ccc(Br)cc1)N1CCN2CCC1CC2`, in [3], the call was inactive. In the case of `CCCCCCCCn1sccc1=O`, the AC50 in assay [5] is 7.91 µM (active); in assay [6], 8.75 µM (active); in assay [7], 6.04 µM (active). As for `CO[C@@H]1[C@H](OC(=O)NC(=O)CCl)CC[C@]2(CO2)[C@H]1[C@@]1(C)O[C@@H]1CC=C(C)C`, the AC50 in assay [6] was 2.38 µM (active); in assay [7], 2.21 µM (active). Consider `CCNS(=O)(=O)C(F)(F)C(F)(F)C(F)(F)C(F)(F)C(F)(F)C(F)(F)C(F)(F)C(F)(F)F`, for which the AC50 in assay [7] was 9.65 µM (active). Further, the molecule was classed as inactive in assay [3] and in assay [4].

For `Clc1ccccc1Cl`, the AC50 in assay [2] was 1.91 µM (active). As for `C[C@]12C=CC3=C4CCC(=O)C=C4CC[C@H]3[C@@H]1CC[C@@H]2O`, in [7], the AC50 was 5.75 µM (active). Take `O=C(N[C@H](c1ccccc1)[C@@H]1CN2CCC1CC2)c1c(Cl)ccc(C(F)(F)F)c1Cl`: the AC50 in assay [5] is 3.5 µM (active). Further, in assay [6], the outcome was inactive. `COP(=S)(OC)SCN1C(=O)c2ccccc2C1=O`: the results for the AC50 in [5] and in assay [7] were 6.97 µM (active) and 0.593 µM (active), respectively. Turning to `CC(C)(C)C(O)(CCc1ccc(Cl)cc1)Cn1cncn1` (stereo unspecified), the AC50 in [6] was 5.27 µM (active); in [7] it was 0.698 µM (active).

Consider `O=C(Nc1ccccc1)c1ccccc1I`, for which, in [6], the outcome was inactive. Moreover, the AC50 in assay [7] was 4.95 µM (active). For `N#CC(Br)(Br)C(N)=O`, in [6], the call was inactive. For `Nc1ccc(Cc2ccc(N)cc2)cc1`, the AC50 in [7] is 14.4 µM (active). In the case of `CCOc1cccc(C2(N3CCN(c4ccccc4)CC3)CCC(C)CC2)c1` (stereo unspecified), the AC50 in assay [2] was 4.36 µM (active). For the molecule `CCCCCOC(=O)c1ccccc1C(=O)OCCCCC`, in [1], the molecule was called inactive.

In the case of `Cc1cccc(N)c1N`, in assay [9], the result was inactive. `Nc1ccc(N=Nc2ccccc2)cc1`: the molecule was called inactive in assay [5] and in assay [2]. The AC50 in assay [7] is 6.47 µM (active). For the molecule `OCCOCCO`, in assay [6], the call was inactive.

In the case of `Clc1ccc(C(c2ccc(Cl)cc2)C(Cl)Cl)cc1`, the concentration at half-maximal activity (AC50) in [7] is 4.79 µM (active).

In the case of `[Cl-].[Cl-].[Hg+2]`, the values for the AC50 in [5], in [6] and in [7] were 3.44 µM (active), 0.975 µM (active) and 0.812 µM (active), respectively. For the same molecule, the result in [10] was inactive.

Source of the values: PubChem BioAssay (EPA / NIEHS).
